# Laboratory results from PubChem BioAssay (NCATS).
# Records with an inconclusive call do not appear. A number with no mark means an inactive call. The source made the active and inactive calls. The call rests on the fitted dose curve; in most records, active means well fitted cell-killing curve with a large enough effect; inconclusive means small, poorly fitted or top-dose-only effect; inactive means no such curve, though single readings can be large or run the other way.
# Test: Quantitative High-Throughput drug screen in 47 multiple myeloma cell lines against the NCATS MIPE library collection: JIM3_ECACC cell viability assay (AID 1918963; further: nearly all actives have a fitted effect of over 35% in size)
# Conditions: JIM3 myeloma viability, CellTiter-Glo ATP, 48 h; series mostly up to 45.8 µM; viability, percent of control: at the top concentration
# From the text: PI: Beverly A. Mock Ph.D.
# Laboratory of Cancer Biology and Genetics,
# Center for Cancer Research, National Cancer Institute,
# National Institute of Health, Bethesda, Maryland
# Drug resistance and disease progression are common in multiple myeloma (MM) patients, underscoring the need for new therapeutic combinations. […] We hypothesized that effective combinations would reduce MYC expression and enhance p16 activity. […] These preclinical data identify potentially useful drug combinations for evaluation in drug-resistant MM and reveal potential mechanisms of combined drug sensitivity.
# Described herein is the primary MIPE qHTS used to cherrypick compounds. Validated compounds were then further tested for potential synergistic activiy.
# [1] Peat TJ, Gaikwad SM, Dubois W, Gyabaah-Kessie N, Zhang S, Gorjifard S, Phyo Z, Andres M, Hughitt VK, Simpson RM, Miller MA, Girvin AT, Taylor A, Williams D, D'Antonio N, Zhang Y, Rajagopalan A, Flietner E, Wilson K, Zhang X, Shinn P, Klumpp-Thomas C, McKnight C, Itkin Z, Chen L, Kazandijian D, Zhang J, Michalowski AM, Simmons JK, Keats J, Thomas CJ, Mock BA. Drug combinations identified by high-throughput screening promote cell cycle transition and upregulate Smad pathways in myeloma. Cancer Lett. 2023 Aug 1;568:216284. doi: 10.1016/j.canlet.2023.216284. Epub 2023 Jun 24. PMID: 37356470; PMCID: PMC10408729.
# SEQUENCE No. (e.g., 1, 2, 3, etc.); […] (e.g., Cells, Incubation, Reagent, etc.); VALUE and DESCRIPTION.
# 1; Cells; 5 uL; white, solid bottom 1536-well Greiner assay plate.
# 2; Compounds; 23 nL; Kalypsis pin tool (Wako USA) equipped with a 1536-well pin head to transfer to the assay plates.
# 3; Incubation; 48 hours; 37C incubation.
# 4; Reagent;5uL; CellTiter Glo (Promega).
# 5; Detector; 425V; Luminescence; Viewlux PerkinElmer.
# NOTES (numbers refer to Sequence numbers above)
# 1. The cell-based screening methods employed in this study were like those previously published. Briefly, the corresponding myeloma cell lines were screened in 1,536-well plates with 500 cells, 5-uL per well for inhibition of cell viability (assessed by measuring ATP levels with CellTiterGlo).
# 2. NCATS MIPE 4.0 library of approved and investigational drugs were added using the Kalypsis pin tool. Wells treated with DMSO only for 100% viability and media only wells for 0% viability were used as controls.
# 3. The assay plates were covered and incubated for 48 hours in a 37C, 5% CO2 incubator with controlled humidity.
# 4. After 48 hours, CellTilter-GloTM luminescent substrate mix (Promega) reagent was added to the assay plate and plates we incubated for 5 min at room temperature.
# 5. Signal was measured as median relative luminescence units on a ViewLux (PerkinElmer) multiplate reader.
# [1] Heske CM, Davis MI, Baumgart JT, Wilson K, Gormally MV, Chen L, Zhang X, Ceribelli M, Duveau DY, Guha R, Ferrer M, Arnaldez FI, Ji J, Tran HL, Zhang Y, Mendoza A, Helman LJ, Thomas CJ. Matrix Screen Identifies Synergistic Combination of PARP Inhibitors and Nicotinamide Phosphoribosyltransferase (NAMPT) Inhibitors in Ewing Sarcoma. Clin Cancer Res. 2017 Dec 1;23(23):7301-7311. doi: 10.1158/1078-0432.CCR-17-1121. Epub 2017 Sep 12. PMID: 28899971; PMCID: PMC6636827.
# Potency means the concentration at half of the fitted maximal effect.
Compound,"viability, percent of control [%]",Potency
NC(=O)c1ccc(-c2nc(-c3ccc4c(c3)OCCO4)c(-c3ccccn3)[nH]2)cc1,69.3,
Cn1cnc2c(F)c(Nc3ccc(Br)cc3Cl)c(C(=O)NOCCO)cc21,,1.66 µM (active)
O=C1CCC(N2C(=O)c3ccccc3C2=O)C(=O)N1 (stereo not given),105,
CC1(C)SCCN(S(=O)(=O)c2ccc(OCC#CCO)cc2)[C@@H]1C(=O)NO,108,
Cc1[nH]c(=O)c(C#N)cc1-c1ccncc1,,18.7 µM (active)
CCCc1nc2c(C)cc(-c3nc4ccccc4n3C)cc2n1Cc1ccc(-c2ccccc2C(=O)O)cc1,105,
CNC[C@H](O)c1cccc(O)c1,133,
Oc1cccc(-c2nc(N3CCOCC3)c3oc4ncccc4c3n2)c1,,0.0762 µM (active)
CC(C)(N)C(=O)N[C@H](COCc1ccccc1)C(=O)N1CCC2(CC1)CN(S(C)(=O)=O)c1ccccc12,,7.43 µM (active)
CCCn1c(=O)c2[nH]c(C34CC5CC3C[C@@H](C5)C4)nc2n(CCC)c1=O,111,
Cc1ccc(NC(=O)c2cccc(C(C)(C)C#N)c2)cc1Nc1ccc2ncn(C)c(=O)c2c1,,11.8 µM (active)
Cc1cnc(Nc2ccc(OCCN3CCCC3)cc2)nc1Nc1cccc(S(=O)(=O)NC(C)(C)C)c1,102,
OCCC#Cc1nc(-c2ccc(F)cc2)c(-c2ccncc2)n1CCCc1ccccc1,,23.5 µM (active)
COc1ccc(COc2cc3oc(=O)c4cc(C(C)O)ccc4c3cc2OC)cc1 (stereo not given),,16.6 µM (active)
CCOc1ccc(Cc2cc([C@@H]3O[C@H](CO)[C@@H](O)[C@H](O)[C@@H]3O)ccc2Cl)cc1,,20.9 µM (active)
O=C(C1CC1)N1CC[C@@H](Cn2c(-c3ccc(-c4ccc5occc5c4)cc3)nc3cnccc32)C1,,16.6 µM (active)
S=C(NCc1ccc2c(c1)OCO2)N1CCN(c2ncnc3c2oc2ccccc23)CC1,,5.4 µM (active)
C[C@H](NC(=O)Cc1cc(F)cc(F)c1)C(=O)N[C@@H]1C(=O)N(C)c2ccccc2-c2ccccc21,,18.7 µM (active)
CNC(=O)c1ccc(C)c(-n2c(C)cc(OCc3ccc(F)cc3F)c(Br)c2=O)c1,,16.6 µM (active)
CC(c1cc2ccccc2s1)N(O)C(N)=O (stereo not given),108,

Compound,"viability, percent of control [%]",Potency
O=c1[nH]cnc2[nH]ncc12,98.3,
N#CC[C@H](C1CCCC1)n1cc(-c2ncnc3[nH]ccc23)cn1,,6.62 µM (active)
Cc1ccc(-n2nc(C(C)(C)C)cc2NC(=O)Nc2ccc(OCCN3CCOCC3)c3ccccc23)cc1,,18.7 µM (active)
Cn1cnc([N+](=O)[O-])c1Sc1ncnc2nc[nH]c12,,14.8 µM (active)
Cc1[nH]c(=O)c(C#N)cc1-c1ccc2nccn2c1,90.1,
Cn1c(=O)c(F)c(Nc2ccc(I)cc2F)c2c(=O)n(C[C@@H](O)CO)cnc21,,3.32 µM (active)
COc1ccc([C@@H]2CC(=O)c3c(O)cc(O[C@@H]4O[C@H](CO[C@@H]5O[C@@H](C)[C@H](O)[C@@H](O)[C@@H]5O)[C@@H](O)[C@H](O)[C@@H]4O)cc3O2)cc1O,98.3,
Cc1ccccc1C(OCCN(C)C)c1ccccc1 (stereo not given),126,
Cc1cc(Nc2nc(N[C@@H](C)c3ncc(F)cn3)ncc2Cl)n[nH]1,,8.33 µM (active)
CCn1cc(C(=O)O)c(=O)c2cc(F)c(N3CCNC(C)C3)c(F)c21 (stereo not given),113,
COc1ccc(-c2oc3cc(OC)ccc3c2C(=O)c2ccc(C#N)cc2)cc1,117,
NCCc1ccc(O)c(O)c1,,18.7 µM (active)
Cc1cc(C=c2sc3nc4ccccc4n3c2=O)c(C)n1-c1ccccc1,99.8,
Nc1ccc(S(=O)(=O)Nc2ccnn2-c2ccccc2)cc1,123,
Fc1ccc(Cl)cc1-c1nc(Nc2ccncc2)c2nccnc2n1,,13.2 µM (active)
Cc1cnc(NC(=O)C2=C(O)c3ccccc3S(=O)(=O)N2C)s1,106,
CN(C)c1ccc(Nc2nc(N)n(C(=O)c3c(F)cccc3F)n2)cc1,,16.6 µM (active)
CC1(C)CNc2cc(NC(=O)c3cccnc3NCc3ccncc3)ccc21,83.1,
CCN(CC)CCCC(C)Nc1ccnc2cc(Cl)ccc12 (stereo not given),99.6,
NNCCc1ccccc1,106,
